Experimental data published in PubChem BioAssay AID651834 (Broad Institute, 2012).

The compounds below were run against Kelch-like ECH-associated protein 1 (Homo sapiens) (UniProt Q14145) (assay: disruptors of Keap1/Nrf2 protein interaction – biochemical, fluorescence polarization, dry powder, set 4, dose response (AID 651834)). Conditions: Keap1-Nrf2 peptide fluorescence polarization, plate reader; series mostly up to 100 µM; inhibition: at the top concentration; call rule not given here.
Chain of Kelch-like ECH-associated protein 1 (Homo sapiens) (Q14145 whole entry, looked up): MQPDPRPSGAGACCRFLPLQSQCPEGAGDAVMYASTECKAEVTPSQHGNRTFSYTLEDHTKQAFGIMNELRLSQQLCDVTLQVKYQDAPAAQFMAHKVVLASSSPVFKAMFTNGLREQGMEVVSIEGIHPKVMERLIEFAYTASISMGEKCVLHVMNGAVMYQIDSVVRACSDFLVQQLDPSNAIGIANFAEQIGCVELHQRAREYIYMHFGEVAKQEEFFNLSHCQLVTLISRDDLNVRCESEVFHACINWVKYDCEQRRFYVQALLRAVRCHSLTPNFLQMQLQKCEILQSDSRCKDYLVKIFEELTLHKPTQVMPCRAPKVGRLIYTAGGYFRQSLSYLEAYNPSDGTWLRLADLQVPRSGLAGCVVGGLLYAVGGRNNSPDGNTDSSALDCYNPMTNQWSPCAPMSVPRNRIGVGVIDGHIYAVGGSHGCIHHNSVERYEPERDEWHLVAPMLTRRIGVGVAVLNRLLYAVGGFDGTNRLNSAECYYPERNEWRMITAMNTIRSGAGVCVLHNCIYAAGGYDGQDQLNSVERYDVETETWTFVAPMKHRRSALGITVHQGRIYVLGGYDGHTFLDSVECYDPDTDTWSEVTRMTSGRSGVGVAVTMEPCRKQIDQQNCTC

inhibition, inactive:
O=C1c2ccccc2C(=O)N1CC1c2ccccc2CCN1C(=O)N1CCOCC1 (stereo not given) -3.21% [at 26 µM]
CC(=O)N1CCc2ccccc2C1CN1C(=O)c2ccccc2C1=O (stereo not given) 2.33%
COc1cc(/C=C/C(=O)N2CCC=CC2=O)cc(OC)c1OC 6.02% [at 26 µM]
O=C1c2ccccc2C(=O)N1CC1c2ccccc2CCN1C(=O)c1cccc(C(F)(F)F)c1 (stereo not given) -4.99%
CS(=O)(=O)N1CCc2ccccc2C1CN1C(=O)c2ccccc2C1=O (stereo not given) -5.66%
O=C(CN1CCc2ccccc2C1CN1C(=O)c2ccccc2C1=O)c1c[nH]c2ccccc12 (stereo not given) 32.3%
CCN(CC)C(=O)N1CCc2ccccc2C1CN1C(=O)c2ccccc2C1=O (stereo not given) -0.072%
COc1cc(OC)cc(C(=O)N2CCc3ccccc3C2CN2C(=O)c3ccccc3C2=O)c1 (stereo not given) -3.3%
O=C1c2ccccc2C(=O)N1CC1c2ccccc2CCN1S(=O)(=O)c1cccc2cccnc12 (stereo not given) 0.033%
O=C1c2ccccc2C(=O)N1CC1c2ccccc2CCN1C(=O)COc1ccc(Cl)cc1Cl (stereo not given) -1.55%
